About 83,000 compounds went through this panel and 20% of them were active in at least one assay; those are over-represented in the sample as a whole.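 48-hour exposure, single concentration, 96-well plates; percent growth endpoint where 0 means no net growth. Active: below 10.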 Unmarked numbers belong to inactive results. Calls of active or inactive are those of the source.
What follows are compounds tested on UO-31 renal (assay: NCI-60 one-dose screen, 48 h (100 = growth as untreated, 0 = no growth, -100 = all killed)). Details: 10 µM unless noted.

SMILES	growth
CC(=O)C1C(=O)C(=O)N(c2ccc(Cl)c(Cl)c2)C1=O (centres undefined)	95.2%
NNc1ncnc2nc[nH]c12	30.9%
CC1(C)CC(=O)C=C(N)C1	85.7%
O=C1Nc2ccccc2/C1=C\c1ccccc1O	51.3%
C=CCc1cc(OC)c(OC)c(OC)c1	105%
COCC(N)=O	85.2%
C/C(O)=C(/C=N/C(=S)Nc1ccccc1)C(=O)Nc1ccccc1C	89.7%
CSc1nsc(N)n1	82.3%
c1ccc(Oc2c3ccccc3nc3ccccc23)cc1	43.8%
NC(CSSCC(N)C(=O)O)C(=O)O (centres undefined)	13.9%
O=C(O)c1c[nH]c2ccccc2c1=O	90.6%
CC(C)N1CC(=O)N2CSCC2C1=O (centres undefined)	96.5%
O=C(Oc1ccccc1Cl)c1ccc(Cl)cc1Cl	85.4%
CN(C)c1ncnc2c1cnn2C	90.6%
CC(=O)NNC(=S)/N=C\C(C(=O)c1ccccc1)=C(/O)c1ccccc1	79.8%
C=CC(C)C(C)(C)O (centres undefined)	87.2%
C=COC(=O)CCOCC(CC)CCCC (centres undefined)	79.5%
CCCCCCCCCCCCSC1=C(Cl)C(=O)C(OC)=C(OC)C1=O	32.9%
Cc1onc(-c2c(F)cccc2Cl)c1-c1ncc(-c2ccc(Br)cc2)o1	-0.651% (active)

SMILES	growth
CC(=O)/C(C)=N\OC(=O)Nc1ccccc1	80.8%
Cc1ccc(S(=O)(=O)Oc2ccc3sc4c(CO)ccc(NCCN(C)C)c4c(=O)c3c2)cc1	-95.6% [100 µM] (active)
Cc1cccc(-[n+]2noc(N)n2)c1	49.7%
O=C(NCc1ccccc1)c1cccc([N+](=O)[O-])c1	70.1%
C/C(Cc1ccccc1)=N\O	102%
CCCCCC/C=C\CCCCCCCCCc1cc(O)cc(OC)c1O	-19.1% (active)
CC1(C)OC2C(CO)OC(n3ccc(=O)[nH]c3=O)C2O1 (centres undefined)	88%
C/C=C/C1OCC(CC)C(CCC)O1 (centres undefined)	81.1%
O=c1nc(Nc2cccc(Cl)c2)oc2cc(Cl)oc(=O)c12	47.9%
NC(CO)(CO)c1ccccc1	88.6%
ClCC(Cl)[C@@H]1CC2C=CC1C2 (some centres undefined)	88.7%
CN=S(=O)(OCCCCCOS(=O)(=NC)c1ccc(C)cc1)c1ccc(C)cc1 (centres undefined)	49.4%
CCCCN(C=S)CCCC	93.5%
CCCCCCCCCc1ccc(OC(C)=O)cc1	95.9%
Cc1nc(C)c(C(=O)O)cc1C(=O)O	97.2%
CC(=O)N(CCCCCCN(C(C)=O)C(C)=O)C(C)=O	98.1% [100 µM]
CN1CCCN(C(c2ccccc2)c2ccc(Br)cc2)CC1 (centres undefined)	60.5%
CCOc1ccc(NC(=S)N2CCC(CCCC3CCN(C(=S)Nc4ccc(OCC)cc4)CC3)CC2)cc1	-7.89% (active)

Each compound was assayed on TK-10 renal in the same assay as above. Details: 10 µM unless noted.

SMILES	growth
CC(=O)C1C(=O)C(=O)N(c2ccc(Cl)c(Cl)c2)C1=O (centres undefined)	107%
NNc1ncnc2nc[nH]c12	67.1%
CC1(C)CC(=O)C=C(N)C1	99.2%
O=C1Nc2ccccc2/C1=C\c1ccccc1O	124%
C=CCc1cc(OC)c(OC)c(OC)c1	104%
COCC(N)=O	102%
C/C(O)=C(/C=N/C(=S)Nc1ccccc1)C(=O)Nc1ccccc1C	110%
CSc1nsc(N)n1	101%
c1ccc(Oc2c3ccccc3nc3ccccc23)cc1	57.6%
NC(CSSCC(N)C(=O)O)C(=O)O (centres undefined)	20.4%
O=C(O)c1c[nH]c2ccccc2c1=O	97.7%
CC(C)N1CC(=O)N2CSCC2C1=O (centres undefined)	109%
O=C(Oc1ccccc1Cl)c1ccc(Cl)cc1Cl	103%
CN(C)c1ncnc2c1cnn2C	108%
CC(=O)NNC(=S)/N=C\C(C(=O)c1ccccc1)=C(/O)c1ccccc1	130%
C=CC(C)C(C)(C)O (centres undefined)	104%
C=COC(=O)CCOCC(CC)CCCC (centres undefined)	103%
CCCCCCCCCCCCSC1=C(Cl)C(=O)C(OC)=C(OC)C1=O	43.7%
Cc1onc(-c2c(F)cccc2Cl)c1-c1ncc(-c2ccc(Br)cc2)o1	46.8%

SMILES	growth
CC(=O)/C(C)=N\OC(=O)Nc1ccccc1	97.5%
Cc1ccc(S(=O)(=O)Oc2ccc3sc4c(CO)ccc(NCCN(C)C)c4c(=O)c3c2)cc1	-91.1% [100 µM] (active)
Cc1cccc(-[n+]2noc(N)n2)c1	124%
O=C(NCc1ccccc1)c1cccc([N+](=O)[O-])c1	99.6%
C/C(Cc1ccccc1)=N\O	103%
CCCCCC/C=C\CCCCCCCCCc1cc(O)cc(OC)c1O	24.3%
CC1(C)OC2C(CO)OC(n3ccc(=O)[nH]c3=O)C2O1 (centres undefined)	87.2%
C/C=C/C1OCC(CC)C(CCC)O1 (centres undefined)	101%
O=c1nc(Nc2cccc(Cl)c2)oc2cc(Cl)oc(=O)c12	98.1%
NC(CO)(CO)c1ccccc1	96.9%
ClCC(Cl)[C@@H]1CC2C=CC1C2 (some centres undefined)	114%
CN=S(=O)(OCCCCCOS(=O)(=NC)c1ccc(C)cc1)c1ccc(C)cc1 (centres undefined)	118%
CCCCN(C=S)CCCC	98.4%
CCCCCCCCCc1ccc(OC(C)=O)cc1	96.3%
Cc1nc(C)c(C(=O)O)cc1C(=O)O	112%
CC(=O)N(CCCCCCN(C(C)=O)C(C)=O)C(C)=O	116% [100 µM]
CN1CCCN(C(c2ccccc2)c2ccc(Br)cc2)CC1 (centres undefined)	61.4%
CCOc1ccc(NC(=S)N2CCC(CCCC3CCN(C(=S)Nc4ccc(OCC)cc4)CC3)CC2)cc1	96.9%
